Screening results: PubChem, National Center for Advancing Translational Sciences (NCATS)
BAZ2B block: blocks human BAZ2B | Q9UIF8 | AlphaScreen BAZ2B-H3K14Ac peptide displacement | Potency, µM (doses to about 114 µM), for the others: at the highest dose activity change, negative = inhibition, most hits filed as inhibitors | 360,000 tested, 4.4% active | AID 504333; further: on the % scale 0 is the no-effect control and ±100 the full control effect; nearly all actives have a fitted effect of over 60% in size
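BAZ2B (50 nM) with biotin-H3(5-23)K14Ac peptide (50 nM) in PBS pH 7.4, 0.01% Tween-20, preformed 30 min, then compound 30 min at room temperature; top concentration 110uM. AlphaScreen streptavidin donor/nickel chelate acceptor beads (10 ug/mL final), 20 min dark, signal read.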
G9a block: G9a (human) methyltransferase inhibition. Q96KQ7. G9a H3K9 monomethylation, AlphaScreen, 2 h. Potency, µM (top dose mostly 102 µM), for inactives: top-dose activity, negative = inhibition, usual class: inhibitors. 350,000 tested, 8.8% active. AID 504332; further: on the % scale 0 is the no-effect control and ±100 the full control effect; nearly all actives have a fitted effect of over 75% in size
Target sequence (Q96KQ7 913-1193 limits assumed): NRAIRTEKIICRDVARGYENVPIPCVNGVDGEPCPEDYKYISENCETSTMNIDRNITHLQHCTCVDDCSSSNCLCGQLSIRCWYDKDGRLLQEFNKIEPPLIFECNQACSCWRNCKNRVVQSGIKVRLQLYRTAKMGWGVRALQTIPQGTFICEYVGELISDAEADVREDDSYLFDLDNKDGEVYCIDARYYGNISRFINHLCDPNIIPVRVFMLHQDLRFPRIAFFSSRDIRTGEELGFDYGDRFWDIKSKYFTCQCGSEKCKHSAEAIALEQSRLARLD
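G9a (20 nM) was preincubated 15 min with compound, then reacted 2 h at room temperature with 500 nM biotin-H3K9 peptide and 20 µM SAM. Monomethyl-H3K9 detected by AlphaScreen using anti-H3K9me1 antibody.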
JMJD2A Tudor: blocks the human JMJD2A Tudor domain | O75164 | AlphaScreen JMJD2A-Tudor / H3K4me3 peptide binding | Potency, µM (highest dose often 114 µM), for inactives: top-dose activity change, negative = inhibition, actives largely listed as inhibitors | 390,000 tested, 4.4% active | AID 504339; further: on the % scale 0 is the no-effect control and ±100 the full control effect; nearly all actives have a fitted effect of over 50% in size
HP1b binding inh: inhibitors of HP1-beta chromodomain binding to methylated histone tails. Potency, µM (highest dose often 114 µM), inactives show top-dose activity change, negative = inhibition, hits mostly inhibitors. AID 540317. AlphaScreen HP1-beta / biotin-H3K9me3 peptide binding. 390,000 tested, 0.56% active; further: nearly all actives have a fitted effect of over 70% in size
Target sequence (P83916 whole entry, looked up): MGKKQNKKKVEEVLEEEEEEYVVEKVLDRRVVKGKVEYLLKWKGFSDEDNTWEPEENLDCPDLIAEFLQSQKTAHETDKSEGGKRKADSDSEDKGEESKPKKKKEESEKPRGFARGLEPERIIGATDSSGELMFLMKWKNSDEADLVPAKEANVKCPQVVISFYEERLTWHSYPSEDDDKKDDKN
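Compound inhibition of the preformed complex between 50 nM HP1-beta and 50 nM biotinylated H3K9me3 peptide was read by AlphaScreen. Buffer was PBS pH 7.4 with 0.01% Tween-20. Incubations ran 30 min at room temperature, with 10 ug/mL donor/acceptor beads.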
GLS inhibitor: inhibitors of human glutaminase (GLS); O94925; GLS enzymatic activity, qHTS titration; Potency, µM (series often up to 45.5 µM), without a hit: at the highest dose activity change, negative = inhibition, hits mostly inhibitors; 410,000 tested, 0.21% active; AID 624170; further: on the % scale 0 is the no-effect control and ±100 the full control effect
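Human kidney-isoform GLS in 45 mM KH2PO4 pH 8.2, 0.02% Tween-20, with compound, started with 1mM L-Glutamine (added stock). Glutamate oxidase/HRP/Amplex red coupled fluorescence read at start and after 30 min at RT.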
* hit, by the source's call; ? = inconclusive; · = not tested or not shown; ! = not confirmed by another sample; [ ] = dose if it differs, or a comment. Compounds with a hit are over-represented: about 10% of the library has one in this group of screens. The call rests on the fitted dose curve; in most records, active means well fitted curve in the direction sought with a large enough effect; inconclusive means small, poorly fitted or top-dose-only effect, or another doubt; inactive means no such curve, though single readings can be large; an effect the other way counts as inactive or inconclusive. Potency means the concentration at half of the fitted maximal effect.

SMILES	BAZ2B block	G9a block	JMJD2A Tudor	HP1b binding inh	GLS inhibitor
COc1cc(-c2nc3nc[nH]n3c2Nc2ccc(C(C)C)cc2)ccc1O	-39%	8.9µM*	?	?	?
CCOc1ccccc1NC(=O)CC1Nc2ccccc2NC1=O (configuration not stated)	-28%	14µM*	-23%	8%	6%
COc1ccc(S(=O)(=O)c2c(O)c3ccc(C(=O)NCc4ccccc4)cc3[nH]c2=O)cc1	?	-38%[59 µM]	-9%	24%	8%
O=C(Nc1cccc(F)c1)N1CC[C@@]2(CCCNC2)C1	·	-15%[12.7 µM]	·	·	·
Cc1ccc(O)c(N=Nc2nccs2)c1	10µM*	?	35µM*	?	21%
CCCCN1C(=O)C(O)(c2c(C)[nH]c3ccccc23)c2ccccc21 (configuration not stated)	-27%	8%[59 µM]	-25%	-11%	10%
Nc1c(C(=O)O)sc2nc(-c3ccccc3)c3c(c12)CCCC3	-8%	6.3µM*	-20%	17%	3%
Clc1ccc(-c2ccc(C=Nc3ccc(N4CCOCC4)cc3)o2)cc1	-29%	-48%[59 µM]	-18%	12%	16%
CC(C)(C)C1CCC(=NNS(=O)(=O)c2ccc(Br)cc2)CC1 (configuration not stated)	9%	7.9µM*	-3%	61%	9%
COc1ccc(OCc2cc(C(=O)N3CCC(OC)CC3)no2)c2ccccc12	?	?	?	-10%	-11%
CCOC(=O)c1c(NC(=O)Nc2ccc(C)cc2)sc2c1CCN(C)C2	-3%	13%	-2%	3%	0%
N#Cc1ccccc1OCC(=O)Nc1nc(-c2ccccn2)cs1	·	·	·	·	-7%
Cc1ccc(CN2CCN(/N=C/c3cccn3C)CC2)c(C)c1	50µM*	25µM*	40µM*	?	14%
CN1C(C(=O)c2ccccc2)=C(NC(=O)c2ccccc2Br)c2ccccc2S1(=O)=O	?	?	-24%	25%	5%
NC1(C(=O)O)CCc2cc(C(=O)O)ccc21 (configuration not stated)	·	4.5µM*	·	·	·
COc1cc2[nH]c(=S)n(CC3CCCO3)c(=O)c2cc1OC (configuration not stated)	3%	?	79µM*	24%	-18%
CCCCn1c(-c2cccs2)nc2nc3ccccc3nc21	25%[57.1 µM]	111%	59%	86%	-1%
Cc1ccc(CN2C(=O)c3ccccc3S(=O)(=O)c3ccc(C(=O)OCC4CCCO4)cc32)cc1 (configuration not stated)	-3%	0%[59 µM]	-24%	1%	-2%
O=C(O)c1ccc(Nc2cc(Cl)c3nonc3c2[N+](=O)[O-])cc1	-29%	35µM*	-14%	7%	-7%
CC(=O)N1c2c(cc(Br)cc2S(=O)(=O)N2CCN(c3cccc(Cl)c3)CC2)CC1C (configuration not stated)	-11%	-29%[59 µM]	-26%	13%	-1%
COc1cccc2c1C(=O)c1c(O)c3c(c(O)c1C2=O)C[C@@](O)(C(=O)CO)C[C@@H]3O[C@H]1C[C@H](N)[C@@H](O)[C@H](C)O1	·	·	?	?	-5%
O=C(Cc1ccccn1)c1ccc(Cl)cc1	-7%	-6%[2.33 µM]	11%	67%	-1%
Cc1ccc(-n2c(N)c(C(=O)NCc3cccnc3)sc2=S)cc1	0%	10µM*	-23%	?	-13%
COc1ccc(NCc2nnc(SCc3ccc(Cl)cc3)n2-c2ccccc2)cc1	22µM*	?	45µM*	?	6%
CC1CCN(c2nc3ccccc3nc2SCC(=O)Nc2ccccc2C(C)C)CC1	36%	123%[59 µM]	33%	71%	-1%
CC(=O)Oc1ccc(C2(c3ccc(OC(C)=O)cc3)Oc3ccccc3NC2=O)cc1	·	·	·	·	4%
